Screening results deposited in PubChem BioAssay by National Center for Advancing Translational Sciences (NCATS).
PLK1 PBD inh: PLK1 (human) polo-box domain binding inhibition. 360,000 compounds, 2.8% hits. Plk1 PBD binding of FITC phosphopeptide, fluorescence polarization. AID 720504. P53350. Potency, µM, for inactives: max response, negative = inhibition, usual class: inhibitors; further: series mostly up to about 57 µM; nearly all actives have a fitted effect of over 65% in size
Target sequence (P53350 whole entry, looked up, the tested form may be a part): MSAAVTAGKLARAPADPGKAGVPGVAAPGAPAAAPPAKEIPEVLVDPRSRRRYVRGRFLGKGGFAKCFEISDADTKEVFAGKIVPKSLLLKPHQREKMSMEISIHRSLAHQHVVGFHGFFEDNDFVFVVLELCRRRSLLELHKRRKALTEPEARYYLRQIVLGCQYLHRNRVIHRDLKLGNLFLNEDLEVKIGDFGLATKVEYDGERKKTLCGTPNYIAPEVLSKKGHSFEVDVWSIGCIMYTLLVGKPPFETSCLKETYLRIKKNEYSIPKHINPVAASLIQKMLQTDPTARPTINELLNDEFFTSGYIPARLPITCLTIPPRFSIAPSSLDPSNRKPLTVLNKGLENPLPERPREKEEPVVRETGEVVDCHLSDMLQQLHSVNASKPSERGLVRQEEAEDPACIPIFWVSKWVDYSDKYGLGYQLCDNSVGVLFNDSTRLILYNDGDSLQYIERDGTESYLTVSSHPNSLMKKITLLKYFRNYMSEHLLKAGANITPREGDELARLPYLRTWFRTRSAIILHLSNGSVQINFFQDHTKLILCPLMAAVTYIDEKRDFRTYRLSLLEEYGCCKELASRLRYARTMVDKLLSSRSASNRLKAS
Tau fluor counter: counter-screen for tau fibril formation inhibitors | tau K18 P301L Alexa594 fluorescence, heparin fibrillization | AID 1463 | 280,000 compounds, 0.93% hits | Potency, µM (doses to about 57.7 µM), without a hit: at the top dose activity change, negative = decrease; further: nearly all actives have a fitted effect of over 55% in size
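Human tau K18 P301L (15 uM unlabeled, 0.24 uM Alexa 594-labeled) in 100 mM sodium acetate pH 7 with 20 uM heparin, 6 hr at 37 C. ThT 30 uM added, 1 hr ambient; Alexa 594 FP and total fluorescence read at 555/632 nm.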
Tau ThT inhib: inhibitors of human tau fibril formation, thioflavin T binding. P10636. recombinant tau K18 P301L (four-repeat tau fragment), heparin-induced fibrillization, ThT fluorescence. Potency, µM (titrated, usually from 57.4 µM), inactives show at the highest dose activity, negative = inhibition, usual class: inhibitors. 270,000 compounds, 2.1% hits. AID 1460; further: nearly all actives have a fitted effect of over 55% in size
Target sequence (P10636 561-689 P618L limits assumed): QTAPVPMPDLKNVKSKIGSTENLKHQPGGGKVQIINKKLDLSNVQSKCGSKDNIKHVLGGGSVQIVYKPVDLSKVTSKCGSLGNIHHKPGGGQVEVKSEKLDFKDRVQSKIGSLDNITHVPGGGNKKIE
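Heparin-induced (20 uM) aggregation of recombinant human K18 P301L tau, 15 uM unlabeled with 0.24 uM labeled, pH 7 acetate buffer, 6 hr at 37 C with compound. Fibrils quantified by 30 uM ThT fluorescence after 1 hr ambient incubation.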
Sfp PPTase inh: Sfp phosphopantetheinyl transferase inhibition; Biochemical Sfp PPTase activity, qHTS; Potency, µM, without a hit: largest response in the series, negative = inhibition, actives largely listed as inhibitors; 310,000 compounds, 3.5% hits;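 further: the enzyme is Sfp with the accession as filed and its product quenches rhodamine fluorescence; 0% = enzyme reaction without inhibitor and -100% = no enzyme wells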
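Fluorescence-quenching assay with 15 nM Sfp, 5 uM rhodamine-CoA and 12.5 uM BHQ-2-labelled ybbR peptide in pH 7.6 Hepes/MgCl2 buffer. Enzyme was pre-incubated with compound for 15 min at room temperature. Rate was taken from the 30-min fluorescence change (525/598 nm).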
VDR inh: vitamin D3 receptor (human) inhibition; P11473; VDR-SRC2-3 peptide fluorescence polarization, 2 h; Potency, µM, without a hit: max response, negative = inhibition, usual class: inhibitors; 400,000 compounds, 0.93% hits; AID 504847
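Two reagent solutions held at 4 deg C in the dark were dispensed, compounds pinned at 23 nl, and the mixture incubated 2 h at room temperature. Read-out: fluorescence polarization of VDR–SRC2-3 peptide binding.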
Tau FP inhib: tau fibrillization inhibition (FP). P10636. AID 1468. 280,000 compounds, 0.39% hits. Potency, µM (doses to about 57.7 µM), for the others: at the top dose activity, negative = inhibition, usual class: inhibitors. K18 P301L tau heparin fibrillization, Alexa594 FP, 6 h; further: nearly all actives have a fitted effect of over 55% in size
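Human K18 P301L fragment (15 uM unlabeled plus 0.24 uM Alexa 594-labeled) in 100 mM sodium acetate pH 7 with compound, aggregation induced by 20 uM heparin for 6 hr at 37 C. ThT (30 uM) added for 1 hr, then Alexa 594 FP read.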
Numbers without * were called inactive; [ ] = dose if it differs, or a comment. A selection: hits, their analogues and other compounds. The true share with any hit is near 6%. The call rests on the fitted dose curve; in most records, active means well fitted curve in the direction sought with a large enough effect; inconclusive means small, poorly fitted or top-dose-only effect, or another doubt; inactive means no such curve, though single readings can be large; an effect the other way counts as inactive or inconclusive. Unless noted, on the % scale 0 is the no-effect control and ±100 the full control effect; potency means the concentration at half of the fitted maximal effect.

For Cc1ccc(NC(=S)NCC23C=CC(O2)C2C(=O)N(c4ccc(C)cc4)C(=O)C23)cc1 (stereo not given) the results were PLK1 PBD inh -10%, Tau fluor counter -5%, Tau ThT inhib -15%, Sfp PPTase inh 35µM*, VDR inh inconclusive and Tau FP inhib 9%.
`CCCN1C(=O)/C(=C/c2ccncc2)SC1=S` gave PLK1 PBD inh -17%, Tau fluor counter 9%, Tau ThT inhib 8%, Sfp PPTase inh 56µM*, VDR inh inconclusive and Tau FP inhib 3%.
For COc1ccccc1N(CC(=O)N1CCCCC1C)S(=O)(=O)c1ccc(Cl)cc1 (stereo not given) the results were PLK1 PBD inh -3%.
Screening Brc1ccc(-c2cn3nc4c(nc3n2)CCCC4)cc1 returned PLK1 PBD inh -25%, Tau fluor counter inconclusive, Tau ThT inhib 18µM*, Sfp PPTase inh inconclusive, VDR inh -12% and Tau FP inhib inconclusive.
`CS(=O)(=O)Nc1cccc(-c2nc(NCc3cccs3)c3ccccc3n2)c1` gave Tau fluor counter inconclusive, Tau ThT inhib inconclusive, Sfp PPTase inh inconclusive, VDR inh -17% and Tau FP inhib -17%.
CCOc1cc(C)nc(N2CCC(C(=O)NCC3CCCO3)CC2)n1 (stereo not given) was read as PLK1 PBD inh -1% and VDR inh 5%.
N#Cc1ccc(OCC(=O)N2CCN(c3ccc(C(F)(F)F)cn3)CC2)cc1 was read as PLK1 PBD inh 2% and VDR inh inconclusive.
Cc1c(C(=O)O)cnc2c([N+](=O)[O-])cnn12 was read as PLK1 PBD inh 3.4µM*, Tau fluor counter 0%, Tau ThT inhib -3%, Sfp PPTase inh 7%, VDR inh 35µM* and Tau FP inhib 1%.
Cc1cc(N=Nc2ccccc2)c(NCC(O)C(O)C(O)CO)cc1C (stereo not given) was read as PLK1 PBD inh 0%, Tau fluor counter inconclusive, Tau ThT inhib 14µM*, Sfp PPTase inh -14%, VDR inh -15% and Tau FP inhib 16%.
CC(CNC(=O)C1CCN(S(=O)(=O)c2ccc3c(ccn3C)c2)CC1)c1ccccc1 (stereo not given) was read as Tau fluor counter -6%, Tau ThT inhib 3%, VDR inh -2% and Tau FP inhib -5%.
O=C(NCCCCCCNC(=O)OCc1ccccc1)OCc1ccccc1 was read as PLK1 PBD inh -11% and VDR inh -13%.
CC(=O)Nc1sc2c(c1C#N)CCC(C)C2 (stereo not given) was read as PLK1 PBD inh -16%, Tau fluor counter -2%, Tau ThT inhib 2%, Sfp PPTase inh 2%, VDR inh -7% and Tau FP inhib -1%.
Screening CCC(=O)Nc1ccc(NC(=O)/C=C/c2ccc(Cl)cc2)cc1 returned PLK1 PBD inh 30µM*, Tau fluor counter -8%, Tau ThT inhib inconclusive, Sfp PPTase inh 9%, VDR inh inconclusive and Tau FP inhib -13%.
Screening COc1cccc(Nc2ncc3nc(C)c(=O)n(Cc4cccs4)c3n2)c1 returned Sfp PPTase inh 17% and VDR inh 7%.
Screening Cc1cc(Cl)ccc1OCC(=O)OCC(=O)Nc1ccc(F)c([N+](=O)[O-])c1 returned PLK1 PBD inh -8%, Tau fluor counter 11µM*[quencher], Tau ThT inhib inconclusive, Sfp PPTase inh 15%, VDR inh 14% and Tau FP inhib inconclusive.
Screening COc1ccc(OC)c(-c2csc(N(CC3CCCO3)C(=O)C3CCCCC3)n2)c1 (stereo not given) returned PLK1 PBD inh 17µM*, Tau fluor counter -13%, Tau ThT inhib -6%, Sfp PPTase inh 8%, VDR inh inconclusive and Tau FP inhib 2%.
`COC(=O)c1ccc(OC)c(Cn2c(=O)n(-c3cccc(Cl)c3)c(=O)c3c2c2cc(C)ccc2n3C)c1` gave Tau fluor counter -5%, Tau ThT inhib 3%, VDR inh -7% and Tau FP inhib inconclusive.
CCC(=O)NC(=S)Nc1ccc(NC(=S)NC(=O)c2ccc(C)cc2)cc1 was read as PLK1 PBD inh 0%, Tau fluor counter 3%, Tau ThT inhib -12%, Sfp PPTase inh -4%, VDR inh 3% and Tau FP inhib -9%.
For CCOC(=O)N/N=C1/C[C@@H](O)[C@@H](O)[C@@H]2[C@@H]3C(=O)N(Cc4ccc5c(c4)OCO5)C(=O)[C@H]3CC[C@H]12 the results were Tau fluor counter 2%[11.6 µM], Tau ThT inhib 4%[11.5 µM], Sfp PPTase inh -3% and Tau FP inhib 7%[11.6 µM].
CC1=CC(=O)C2=C(C)CC[C@H]3[C@H](C)C(=O)O[C@@H]3C12 (stereo not given in full) was read as Sfp PPTase inh 13% and VDR inh 4%.
`Cc1ccc(-c2nn(-c3ccccc3)cc2C=O)o1` gave PLK1 PBD inh -26%, Tau fluor counter -7%, Tau ThT inhib -16%, Sfp PPTase inh 40µM*, VDR inh 2% and Tau FP inhib 0%.
COc1ccc(NS(=O)(=O)c2cc(NC(=O)c3ccc(C)o3)ccc2N2CCCCC2)cc1 was read as PLK1 PBD inh -8%, Tau fluor counter inconclusive, Tau ThT inhib -1%, Sfp PPTase inh 6%, VDR inh -5% and Tau FP inhib -16%.
For CC(=O)Nc1ccc(C2=NN(c3ccccc3)C(c3cccs3)C2)cc1 (stereo not given) the results were PLK1 PBD inh -4%, Tau fluor counter 8.9µM*[quencher], Tau ThT inhib -11%, Sfp PPTase inh 2%, VDR inh -11% and Tau FP inhib inconclusive.
O=C(NCc1n[nH]c(=S)n1-c1ccc(F)cc1)c1ccc(S(=O)(=O)N2CCOCC2)cc1 was read as PLK1 PBD inh inconclusive, Tau fluor counter -13%, Tau ThT inhib -9%, Sfp PPTase inh 45µM*, VDR inh -21% and Tau FP inhib inconclusive.
Screening Cc1cccc(-c2nc3c4ccccc4nc(N4CCN(c5ccccc5F)CC4)n3n2)c1 returned Tau fluor counter -11%, Tau ThT inhib -3%, VDR inh -2% and Tau FP inhib -4%.
`CC(C)CC1NC(=O)c2cc3ccccc3cc2-n2c1nc1ccc(F)cc1c2=O` (stereo not given) gave PLK1 PBD inh -4%.
Screening COc1ccc2[nH]c(C)c(CCN3C(=O)OC(C)(C)C3(C)O)c2c1 (stereo not given) returned PLK1 PBD inh 6%, Tau fluor counter -4%, Tau ThT inhib inconclusive, Sfp PPTase inh 13%, VDR inh 7% and Tau FP inhib 9%.
Screening Clc1ccccc1-c1csc(Nc2cccnc2)n1 returned PLK1 PBD inh -19%, Tau fluor counter -27%, Tau ThT inhib -19%, Sfp PPTase inh 32µM*, VDR inh 4% and Tau FP inhib 16%.
Screening O=C(CSc1ccccn1)Nc1ccc(NC(=O)CSc2ccccn2)cc1 returned PLK1 PBD inh 1%, Tau fluor counter 1%, Tau ThT inhib -4%, Sfp PPTase inh 4%, VDR inh 10% and Tau FP inhib 3%.
Nc1c(C(=O)Nc2nc3ccccc3s2)sc2nc(-c3cccs3)ccc12 was read as PLK1 PBD inh -23%, Tau fluor counter 13µM*[quencher], Tau ThT inhib inconclusive, Sfp PPTase inh inconclusive, VDR inh 32% and Tau FP inhib 4%.
